This is part of a sample that, as a whole, favours compounds with a hit. Of some 79,000 tested, about 15% had one in any assay. The source made the active and inactive calls. Rule as the data show it: active = growth inhibition above about 70%; inactive = the rest.
Assays:
[1] = NCI Yeast Anticancer Drug Screen. Data for the rad50 strain (AID 155);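 also: 0% = growth of vehicle-only cultures of the same strain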; conditions: S. cerevisiae rad50 strain growth inhibition, hits give high values
Procedure, shortened: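 A DNA repair-deficient yeast mutant serves as the test organism; compound-induced growth inhibition is calculated against vehicle-treated cells.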

[2] = NCI Yeast Anticancer Drug Screen. Data for the mec2-1 strain (AID 157); conditions: S. cerevisiae mec2-1 strain, hits give high values
Procedure, shortened: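 Each compound was tested on mec2-1 yeast, a strain altered in DNA damage repair or cell cycle control. Growth inhibition is reported relative to vehicle.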

[3] = NCI Yeast Anticancer Drug Screen. Data for the sgs1 mgt1 strain (AID 161);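 also: 0% = growth of cultures given vehicle only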; conditions: S. cerevisiae sgs1 mgt1 strain, hits give high values
Procedure, shortened: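 Inhibition of yeast growth, normalised to vehicle-treated controls, is reported for a strain bearing genetic alterations in DNA damage repair.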

[4] = NCI Yeast Anticancer Drug Screen. Data for the cln2 rad14 strain (AID 165);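 also: 0% = growth equal to vehicle treated cultures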; conditions: S. cerevisiae cln2 rad14 strain, hits give high values
Procedure, shortened: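 Test compounds were added to cln2 rad14 yeast cultures; inhibition of growth was then determined by comparison with vehicle treatment.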

[5] = NCI Yeast Anticancer Drug Screen. Data for the bub3 strain (AID 167); conditions: S. cerevisiae bub3 mutant strain, hits give high values
Procedure, shortened: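 Inhibition values come from growth of compound-treated mutant yeast normalised to vehicle-treated controls.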

[6] = NCI Yeast Anticancer Drug Screen. Data for the mlh1 rad18 strain (AID 175); conditions: S. cerevisiae mlh1 rad18 strain growth inhibition, hits give high values
Procedure, shortened: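 Inhibition values reflect reduced growth of mutant yeast versus vehicle-treated controls following compound exposure; the mutations affect DNA damage repair.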

[7] = at 5.0 µM (retest, dose inferred, filed as 0.5)
[8] = at 50.0 µM (retest, dose inferred, filed as 5.0)

Measured: growth inhibition

COc1cc(O)c2c(c1)C(O)C(O)CC1OC1C(=O)/C=C/CC(C)OC2=O (configuration not stated)
active: [1]; [7] 80% | [1]; [8] 98% | [1]; at 50.0 µM 91.5% | [2]; [8] 99% | [2]; at 50.0 µM 93.3% | [3]; [8] 99% | [3]; at 50.0 µM 93.1% | [4]; [8] 99% | [4]; at 50.0 µM 92.2% | [5]; [7] 79% | [5]; [8] 99% | [5]; at 50.0 µM 92% | [6]; [7] 81% | [6]; [8] 98% | [6]; at 50.0 µM 92%
inactive: [2]; [7] 59% | [3]; [7] 64% | [4]; [7] 61%

C/C(=N\NC(=O)N/N=C(\C)c1ccccn1)c1ccccn1
inactive: [1]; [7] 0% | [1]; [8] 16% | [1]; at 50.0 µM -6.55% | [2]; [7] -18% | [2]; [8] -16% | [2]; at 50.0 µM 16.8% | [3]; [7] 7% | [3]; [8] 24% | [3]; at 50.0 µM 35.9% | [4]; [7] -21% | [4]; [8] 1% | [4]; at 50.0 µM 2.95% | [5]; [7] 2% | [5]; [8] -13% | [5]; at 50.0 µM 35.5% | [6]; [7] 14% | [6]; [8] -6% | [6]; at 50.0 µM -5.95%

CC(=O)Oc1cccc2c(C(=O)CCl)ccnc12
inactive: [4]; [7] 15% | [5]; [8] 18%
active: [1]; [7] 87% | [1]; [8] 99% | [1]; at 50.0 µM 99.1% | [2]; [7] 86% | [2]; [8] 99% | [2]; at 50.0 µM 95% | [3]; [7] 96% | [3]; [8] 99% | [3]; at 50.0 µM 99.2% | [4]; [8] 99% | [4]; at 50.0 µM 92% | [5]; [7] 90% | [5]; at 50.0 µM 95.3% | [6]; [7] 73% | [6]; [8] 99% | [6]; at 50.0 µM 98.8%

O=C(CCCCN1CCN2c3ccccc3CCC2C1)c1ccccc1 (configuration not stated)
inactive: [1]; [7] -3% | [1]; [8] 51% | [2]; [7] 2% | [2]; [8] 53% | [3]; [7] 15% | [4]; [7] -2% | [4]; [8] 39% | [4]; at 50.0 µM 58.8% | [5]; [7] 1% | [5]; [8] 37% | [5]; at 50.0 µM 53.8% | [6]; [7] 38% | [6]; at 50.0 µM 68.9%
active: [1]; at 50.0 µM 90.4% | [2]; at 50.0 µM 70.9% | [3]; [8] 80% | [3]; at 50.0 µM 94.4% | [6]; [8] 83%

CC(C)(C)C(OC(=O)Nc1ccccc1)C(C)(C)C
inactive: [1]; [7] -1% | [1]; [8] 29% | [1]; at 50.0 µM -0.7% | [2]; [7] -18% | [2]; [8] -5% | [2]; at 50.0 µM -2.2% | [3]; [7] 4% | [3]; [8] 8% | [3]; at 50.0 µM -9.55% | [4]; [7] 9% | [4]; [8] 16% | [4]; at 50.0 µM -61.5% | [5]; [7] -1% | [5]; [8] 37% | [5]; at 50.0 µM 5.1% | [6]; [7] 9% | [6]; [8] 36% | [6]; at 50.0 µM 6.25%

[Br][Pt+2][Br].[NH-]c1cccc(I)c1.[NH-]c1cccc(I)c1
inactive: [1]; [7] 2% | [1]; [8] 60% | [1]; at 50.0 µM 39.5% | [2]; [7] 1% | [2]; [8] 31% | [2]; at 50.0 µM 22.2% | [3]; [7] 8% | [3]; [8] 39% | [3]; at 50.0 µM 30.8% | [4]; [7] -1% | [4]; [8] 27% | [4]; at 50.0 µM 12.6% | [5]; [7] 1% | [5]; [8] -5% | [5]; at 50.0 µM 3.25% | [6]; [7] 5%
active: [6]; [8] 81% | [6]; at 50.0 µM 88.8%

ClC(Cl)(Cl)C(c1ccccc1)c1ccccc1
inactive: [1]; [7] 3% | [1]; [8] 30% | [2]; [7] 0% | [2]; [8] 12% | [2]; at 50.0 µM 38.5% | [3]; [7] 3% | [3]; [8] 42% | [4]; [7] 4% | [4]; [8] -3% | [4]; at 50.0 µM -17.2% | [5]; [7] -5% | [5]; [8] 5% | [5]; at 50.0 µM 16.4% | [6]; [7] 16% | [6]; [8] 15%
active: [1]; at 50.0 µM 76.8% | [3]; at 50.0 µM 71.1% | [6]; at 50.0 µM 73.8%

CC(C)(Br)C(=O)/C=C/c1ccc(Cl)cc1
active: [1]; [7] 92% | [1]; [8] 100% | [1]; at 50.0 µM 99.5% | [2]; [7] 92% | [2]; [8] 100% | [2]; at 50.0 µM 99.7% | [3]; [7] 94% | [3]; [8] 99% | [3]; at 50.0 µM 99.6% | [4]; [7] 89% | [4]; [8] 100% | [4]; at 50.0 µM 99.7% | [5]; [8] 99% | [5]; at 50.0 µM 99.3% | [6]; [7] 97% | [6]; [8] 100% | [6]; at 50.0 µM 99.4%
inactive: [5]; [7] 38%

CC#CC(=O)Nc1ccccc1CC(c1c[nH]c2ccccc12)c1c[nH]c2ccccc12
inactive: [1]; [7] 50% | [1]; [8] 50% | [2]; [7] 31% | [2]; [8] 31% | [2]; at 50.0 µM 55.1% | [3]; [7] 40% | [3]; [8] 40% | [3]; at 50.0 µM 67.5% | [4]; [7] 19% | [4]; [8] 19% | [4]; at 50.0 µM 67.7% | [5]; [7] 32% | [5]; [8] 32% | [5]; at 50.0 µM 60.8% | [6]; [7] 35% | [6]; [8] 35% | [6]; at 50.0 µM 53.8%
active: [1]; at 50.0 µM 75.4%

— PubChem BioAssay (NCI)
